Our source for the inhibition values is ChEMBL document CHEMBL1961873, “Compounds: GSK PKIS; Assays: Nanosyn kinase panel” (2012).

The inhibition is the relative decrease from the control value, in per cent.

Experiment [1] deals with Protein kinase C gamma type (Homo sapiens) (UniProt P05129). As to conditions: at 1 µM.
Experiment [2] has as its target T1, Protein kinase C iota type (Homo sapiens) (UniProt P41743).
T1 sequence (whole entry): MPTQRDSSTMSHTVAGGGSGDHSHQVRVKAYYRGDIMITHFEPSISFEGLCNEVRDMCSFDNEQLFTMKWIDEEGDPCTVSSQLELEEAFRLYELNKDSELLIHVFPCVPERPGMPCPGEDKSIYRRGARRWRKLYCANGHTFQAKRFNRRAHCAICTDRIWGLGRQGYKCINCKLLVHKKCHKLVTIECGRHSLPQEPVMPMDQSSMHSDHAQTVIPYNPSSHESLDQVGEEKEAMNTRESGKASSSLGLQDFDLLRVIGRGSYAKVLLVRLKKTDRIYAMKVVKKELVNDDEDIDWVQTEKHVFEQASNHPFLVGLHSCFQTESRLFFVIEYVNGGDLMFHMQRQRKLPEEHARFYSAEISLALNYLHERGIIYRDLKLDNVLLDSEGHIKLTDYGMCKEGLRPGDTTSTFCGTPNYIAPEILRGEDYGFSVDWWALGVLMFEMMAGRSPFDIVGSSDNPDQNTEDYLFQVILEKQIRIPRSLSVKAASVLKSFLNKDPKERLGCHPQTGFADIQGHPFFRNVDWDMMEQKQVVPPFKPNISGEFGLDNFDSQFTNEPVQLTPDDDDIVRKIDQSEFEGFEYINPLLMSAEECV
As to conditions: at 0.1 µM.

Experiment [3] addresses T1, Protein kinase C iota type (Homo sapiens). Particulars: at 1 µM.
In experiment [4] the target is Protein kinase C theta type (Homo sapiens) (UniProt Q04759). Particulars: at 0.1 µM.
Chain of Protein kinase C theta type (Homo sapiens) (Q04759 whole entry, looked up): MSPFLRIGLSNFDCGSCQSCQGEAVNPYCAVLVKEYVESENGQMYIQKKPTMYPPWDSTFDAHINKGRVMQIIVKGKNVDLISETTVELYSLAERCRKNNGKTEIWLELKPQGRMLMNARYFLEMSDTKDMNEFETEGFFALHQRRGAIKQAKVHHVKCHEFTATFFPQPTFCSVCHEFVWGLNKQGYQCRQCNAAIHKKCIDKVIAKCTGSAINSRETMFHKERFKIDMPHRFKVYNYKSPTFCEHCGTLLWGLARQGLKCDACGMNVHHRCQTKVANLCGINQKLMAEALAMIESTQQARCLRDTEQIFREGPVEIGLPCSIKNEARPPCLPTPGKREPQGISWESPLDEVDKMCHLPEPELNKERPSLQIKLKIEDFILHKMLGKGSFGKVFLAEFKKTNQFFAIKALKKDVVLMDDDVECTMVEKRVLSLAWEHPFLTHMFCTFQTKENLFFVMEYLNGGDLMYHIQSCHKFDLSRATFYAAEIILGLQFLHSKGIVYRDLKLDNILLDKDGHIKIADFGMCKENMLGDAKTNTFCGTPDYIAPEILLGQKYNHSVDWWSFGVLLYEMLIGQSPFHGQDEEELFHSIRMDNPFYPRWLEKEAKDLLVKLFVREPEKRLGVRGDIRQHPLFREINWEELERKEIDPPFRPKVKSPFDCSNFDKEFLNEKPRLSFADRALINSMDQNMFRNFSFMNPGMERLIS
Experiment [5] has the same target. Particulars: at 1 µM.
The target of experiment [6] is Protein kinase C beta type (Homo sapiens) (UniProt P05771). Particulars: at 0.1 µM.
Chain of Protein kinase C beta type (Homo sapiens) (P05771 2-671 limits assumed): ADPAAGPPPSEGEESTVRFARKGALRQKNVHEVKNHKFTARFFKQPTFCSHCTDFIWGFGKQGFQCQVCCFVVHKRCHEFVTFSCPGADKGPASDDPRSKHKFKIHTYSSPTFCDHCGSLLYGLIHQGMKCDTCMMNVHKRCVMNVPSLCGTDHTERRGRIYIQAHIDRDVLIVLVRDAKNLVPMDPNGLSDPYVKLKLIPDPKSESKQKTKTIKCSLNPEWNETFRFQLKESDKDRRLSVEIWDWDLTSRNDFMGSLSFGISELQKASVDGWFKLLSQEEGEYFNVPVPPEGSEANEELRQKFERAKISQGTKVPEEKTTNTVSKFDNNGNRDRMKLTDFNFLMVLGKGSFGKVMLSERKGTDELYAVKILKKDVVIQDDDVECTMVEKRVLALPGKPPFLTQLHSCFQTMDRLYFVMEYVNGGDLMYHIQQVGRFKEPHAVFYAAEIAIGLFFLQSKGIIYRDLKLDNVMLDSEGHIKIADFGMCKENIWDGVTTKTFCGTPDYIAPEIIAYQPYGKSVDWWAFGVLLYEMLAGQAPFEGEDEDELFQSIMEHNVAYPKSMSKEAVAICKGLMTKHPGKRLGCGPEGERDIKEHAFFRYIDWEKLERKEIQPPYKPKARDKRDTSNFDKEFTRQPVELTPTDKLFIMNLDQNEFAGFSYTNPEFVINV
For experiment [7] the target is unchanged. Particulars: at 1 µM.
Experiment [8] deals with T2, Serine/threonine-protein kinase D1 (Homo sapiens) (UniProt Q15139).
T2 sequence (whole entry): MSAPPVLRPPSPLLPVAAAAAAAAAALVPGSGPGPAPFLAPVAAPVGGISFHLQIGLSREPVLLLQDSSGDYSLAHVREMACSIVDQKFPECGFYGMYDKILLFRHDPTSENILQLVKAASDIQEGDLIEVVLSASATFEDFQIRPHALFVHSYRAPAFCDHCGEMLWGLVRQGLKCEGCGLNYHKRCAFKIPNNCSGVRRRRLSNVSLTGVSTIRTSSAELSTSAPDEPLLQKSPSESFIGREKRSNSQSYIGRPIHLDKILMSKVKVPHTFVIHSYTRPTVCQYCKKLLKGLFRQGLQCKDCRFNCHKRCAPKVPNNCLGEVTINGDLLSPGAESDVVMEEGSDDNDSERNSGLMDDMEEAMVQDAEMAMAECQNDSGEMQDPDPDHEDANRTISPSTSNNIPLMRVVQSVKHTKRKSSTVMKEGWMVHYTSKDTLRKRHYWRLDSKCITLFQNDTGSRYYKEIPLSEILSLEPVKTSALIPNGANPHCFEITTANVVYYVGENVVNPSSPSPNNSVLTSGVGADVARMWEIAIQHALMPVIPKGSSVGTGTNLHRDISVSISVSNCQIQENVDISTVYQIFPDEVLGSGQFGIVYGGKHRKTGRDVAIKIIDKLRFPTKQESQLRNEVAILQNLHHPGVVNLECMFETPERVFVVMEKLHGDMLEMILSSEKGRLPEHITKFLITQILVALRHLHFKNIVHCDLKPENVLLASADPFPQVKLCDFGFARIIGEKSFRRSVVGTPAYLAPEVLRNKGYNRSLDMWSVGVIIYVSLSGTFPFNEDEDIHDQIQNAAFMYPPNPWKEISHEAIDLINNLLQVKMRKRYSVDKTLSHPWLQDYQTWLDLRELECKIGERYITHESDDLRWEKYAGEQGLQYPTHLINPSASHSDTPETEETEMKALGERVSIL
Particulars: at 0.1 µM.

Experiment [9] addresses T2, Serine/threonine-protein kinase D1 (Homo sapiens). Particulars: at 1 µM.
Experiment [10] has as its target T3, Serine/threonine-protein kinase D2 (Homo sapiens) (UniProt Q9BZL6).
T3 sequence (whole entry): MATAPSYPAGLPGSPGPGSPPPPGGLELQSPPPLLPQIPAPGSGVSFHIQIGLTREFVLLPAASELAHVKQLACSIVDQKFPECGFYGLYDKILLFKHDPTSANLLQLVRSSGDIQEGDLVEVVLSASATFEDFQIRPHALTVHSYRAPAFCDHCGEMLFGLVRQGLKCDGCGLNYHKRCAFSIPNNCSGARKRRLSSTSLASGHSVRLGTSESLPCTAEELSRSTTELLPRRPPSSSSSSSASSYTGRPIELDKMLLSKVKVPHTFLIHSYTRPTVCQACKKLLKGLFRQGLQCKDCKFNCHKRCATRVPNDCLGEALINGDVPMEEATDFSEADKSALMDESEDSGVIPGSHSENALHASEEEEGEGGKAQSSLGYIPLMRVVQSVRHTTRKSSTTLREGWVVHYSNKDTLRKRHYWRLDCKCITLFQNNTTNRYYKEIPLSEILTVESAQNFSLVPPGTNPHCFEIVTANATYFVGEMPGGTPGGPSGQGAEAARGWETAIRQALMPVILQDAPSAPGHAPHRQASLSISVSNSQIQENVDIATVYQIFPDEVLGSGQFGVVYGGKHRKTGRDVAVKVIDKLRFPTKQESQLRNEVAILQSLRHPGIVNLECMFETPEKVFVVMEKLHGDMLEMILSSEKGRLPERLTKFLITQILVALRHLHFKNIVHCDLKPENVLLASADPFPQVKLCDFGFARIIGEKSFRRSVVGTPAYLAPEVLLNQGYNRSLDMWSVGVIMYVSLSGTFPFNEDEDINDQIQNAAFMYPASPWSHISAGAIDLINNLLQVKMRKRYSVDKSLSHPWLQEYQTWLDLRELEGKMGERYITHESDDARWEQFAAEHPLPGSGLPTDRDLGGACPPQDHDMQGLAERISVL
As to conditions: at 0.1 µM.

Experiment [11] has as its target T3, Serine/threonine-protein kinase D2 (Homo sapiens). As to conditions: at 1 µM.
Experiment [12] has as its target T4, Serine/threonine-protein kinase D3 (Homo sapiens) (UniProt O94806).
T4 sequence (whole entry): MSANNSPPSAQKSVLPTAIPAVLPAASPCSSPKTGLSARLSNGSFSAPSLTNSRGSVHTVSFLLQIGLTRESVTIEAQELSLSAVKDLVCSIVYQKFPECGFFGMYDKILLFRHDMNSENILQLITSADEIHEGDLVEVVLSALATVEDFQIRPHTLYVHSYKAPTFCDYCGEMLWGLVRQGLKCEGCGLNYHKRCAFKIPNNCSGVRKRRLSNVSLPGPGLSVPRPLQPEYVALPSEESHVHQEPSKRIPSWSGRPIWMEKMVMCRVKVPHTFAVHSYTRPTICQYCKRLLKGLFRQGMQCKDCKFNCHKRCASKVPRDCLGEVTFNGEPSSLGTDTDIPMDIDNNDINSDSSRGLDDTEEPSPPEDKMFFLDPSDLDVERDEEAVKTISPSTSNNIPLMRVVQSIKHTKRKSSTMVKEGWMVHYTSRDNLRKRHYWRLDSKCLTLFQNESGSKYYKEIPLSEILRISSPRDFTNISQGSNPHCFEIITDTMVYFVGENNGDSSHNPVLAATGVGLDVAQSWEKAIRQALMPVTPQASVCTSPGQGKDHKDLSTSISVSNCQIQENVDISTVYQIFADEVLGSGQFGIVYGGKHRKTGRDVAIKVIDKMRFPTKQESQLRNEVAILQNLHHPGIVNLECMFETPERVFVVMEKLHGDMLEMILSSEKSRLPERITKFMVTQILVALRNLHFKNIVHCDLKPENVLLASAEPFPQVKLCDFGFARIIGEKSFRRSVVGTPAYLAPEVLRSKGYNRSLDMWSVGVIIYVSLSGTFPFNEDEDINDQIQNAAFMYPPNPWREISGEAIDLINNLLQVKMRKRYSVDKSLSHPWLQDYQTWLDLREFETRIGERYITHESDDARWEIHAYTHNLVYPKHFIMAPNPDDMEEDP
As to conditions: at 0.1 µM.

The target of experiment [13] is T4, Serine/threonine-protein kinase D3 (Homo sapiens). Particulars: at 1 µM.
For experiment [14], the target named is T5, cGMP-dependent protein kinase 1 (Homo sapiens) (UniProt Q13976).
T5 sequence (whole entry): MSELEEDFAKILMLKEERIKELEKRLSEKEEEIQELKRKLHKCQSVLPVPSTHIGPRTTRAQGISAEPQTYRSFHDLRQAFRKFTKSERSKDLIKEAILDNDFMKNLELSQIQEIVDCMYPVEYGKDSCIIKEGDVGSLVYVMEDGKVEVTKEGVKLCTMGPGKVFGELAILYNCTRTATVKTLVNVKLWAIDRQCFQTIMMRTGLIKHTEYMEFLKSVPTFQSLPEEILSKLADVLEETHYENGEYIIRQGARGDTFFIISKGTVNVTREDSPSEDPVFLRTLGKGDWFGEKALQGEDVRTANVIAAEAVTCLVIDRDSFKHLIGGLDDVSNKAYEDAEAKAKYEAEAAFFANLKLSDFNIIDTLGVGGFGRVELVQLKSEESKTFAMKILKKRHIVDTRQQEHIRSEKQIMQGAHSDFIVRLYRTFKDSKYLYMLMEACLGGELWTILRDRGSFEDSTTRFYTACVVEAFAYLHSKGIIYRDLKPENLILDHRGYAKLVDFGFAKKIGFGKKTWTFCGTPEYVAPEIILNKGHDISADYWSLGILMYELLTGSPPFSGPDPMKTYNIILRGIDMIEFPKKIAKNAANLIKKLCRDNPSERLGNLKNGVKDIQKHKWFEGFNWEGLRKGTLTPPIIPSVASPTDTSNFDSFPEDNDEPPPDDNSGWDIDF
As to conditions: at 0.1 µM.

Experiment [15] has as its target T5, cGMP-dependent protein kinase 1 (Homo sapiens). As to conditions: at 1 µM.
The target in experiment [16] is T6, cGMP-dependent protein kinase 2 (Homo sapiens) (UniProt Q13237).
T6 sequence (whole entry): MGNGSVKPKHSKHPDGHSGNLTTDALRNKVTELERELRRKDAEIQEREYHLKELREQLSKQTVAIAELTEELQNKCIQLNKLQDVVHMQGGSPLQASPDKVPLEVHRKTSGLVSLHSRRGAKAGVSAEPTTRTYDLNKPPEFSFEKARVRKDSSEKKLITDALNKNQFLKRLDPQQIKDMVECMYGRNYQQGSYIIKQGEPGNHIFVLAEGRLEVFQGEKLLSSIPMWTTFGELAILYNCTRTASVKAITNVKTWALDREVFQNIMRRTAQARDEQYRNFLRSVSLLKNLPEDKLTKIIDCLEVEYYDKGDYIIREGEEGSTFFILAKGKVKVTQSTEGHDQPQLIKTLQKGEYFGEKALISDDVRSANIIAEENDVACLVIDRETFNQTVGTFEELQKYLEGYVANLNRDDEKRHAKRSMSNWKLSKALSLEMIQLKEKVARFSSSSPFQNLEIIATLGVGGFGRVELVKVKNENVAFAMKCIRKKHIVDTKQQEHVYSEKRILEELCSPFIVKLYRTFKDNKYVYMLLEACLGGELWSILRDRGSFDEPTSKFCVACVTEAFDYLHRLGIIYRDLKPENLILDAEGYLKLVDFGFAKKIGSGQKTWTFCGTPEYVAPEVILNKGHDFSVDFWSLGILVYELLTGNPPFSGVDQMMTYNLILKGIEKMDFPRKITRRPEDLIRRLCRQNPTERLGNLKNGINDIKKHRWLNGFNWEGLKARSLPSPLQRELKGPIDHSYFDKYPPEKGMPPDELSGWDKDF
Particulars: at 0.1 µM.

Experiment [17] addresses T6, cGMP-dependent protein kinase 2 (Homo sapiens). As to conditions: at 1 µM.
Experiment [18] has as its target T7, cAMP-dependent protein kinase catalytic subunit PRKX (Homo sapiens) (UniProt P51817).
T7 sequence (whole entry): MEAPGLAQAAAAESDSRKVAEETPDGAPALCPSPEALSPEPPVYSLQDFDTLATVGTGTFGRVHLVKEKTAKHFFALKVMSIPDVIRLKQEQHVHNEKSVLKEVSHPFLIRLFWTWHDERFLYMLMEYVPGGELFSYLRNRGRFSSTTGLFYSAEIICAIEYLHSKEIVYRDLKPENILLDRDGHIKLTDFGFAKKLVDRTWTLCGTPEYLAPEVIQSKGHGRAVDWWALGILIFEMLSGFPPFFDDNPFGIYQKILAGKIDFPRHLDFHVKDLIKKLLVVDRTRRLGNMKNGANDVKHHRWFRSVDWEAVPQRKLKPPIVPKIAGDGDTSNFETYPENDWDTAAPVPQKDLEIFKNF
Particulars: at 0.1 µM.

Experiment [19] has as its target T7, cAMP-dependent protein kinase catalytic subunit PRKX (Homo sapiens). Particulars: at 1 µM.
For experiment [20], the target named is Rho-associated protein kinase 1 (Homo sapiens) (UniProt Q13464). As to conditions: at 0.1 µM.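 Further: values are mean percent inhibition of ROCK1.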
Chain of Rho-associated protein kinase 1 (Homo sapiens) (Q13464 2-1354 limits assumed): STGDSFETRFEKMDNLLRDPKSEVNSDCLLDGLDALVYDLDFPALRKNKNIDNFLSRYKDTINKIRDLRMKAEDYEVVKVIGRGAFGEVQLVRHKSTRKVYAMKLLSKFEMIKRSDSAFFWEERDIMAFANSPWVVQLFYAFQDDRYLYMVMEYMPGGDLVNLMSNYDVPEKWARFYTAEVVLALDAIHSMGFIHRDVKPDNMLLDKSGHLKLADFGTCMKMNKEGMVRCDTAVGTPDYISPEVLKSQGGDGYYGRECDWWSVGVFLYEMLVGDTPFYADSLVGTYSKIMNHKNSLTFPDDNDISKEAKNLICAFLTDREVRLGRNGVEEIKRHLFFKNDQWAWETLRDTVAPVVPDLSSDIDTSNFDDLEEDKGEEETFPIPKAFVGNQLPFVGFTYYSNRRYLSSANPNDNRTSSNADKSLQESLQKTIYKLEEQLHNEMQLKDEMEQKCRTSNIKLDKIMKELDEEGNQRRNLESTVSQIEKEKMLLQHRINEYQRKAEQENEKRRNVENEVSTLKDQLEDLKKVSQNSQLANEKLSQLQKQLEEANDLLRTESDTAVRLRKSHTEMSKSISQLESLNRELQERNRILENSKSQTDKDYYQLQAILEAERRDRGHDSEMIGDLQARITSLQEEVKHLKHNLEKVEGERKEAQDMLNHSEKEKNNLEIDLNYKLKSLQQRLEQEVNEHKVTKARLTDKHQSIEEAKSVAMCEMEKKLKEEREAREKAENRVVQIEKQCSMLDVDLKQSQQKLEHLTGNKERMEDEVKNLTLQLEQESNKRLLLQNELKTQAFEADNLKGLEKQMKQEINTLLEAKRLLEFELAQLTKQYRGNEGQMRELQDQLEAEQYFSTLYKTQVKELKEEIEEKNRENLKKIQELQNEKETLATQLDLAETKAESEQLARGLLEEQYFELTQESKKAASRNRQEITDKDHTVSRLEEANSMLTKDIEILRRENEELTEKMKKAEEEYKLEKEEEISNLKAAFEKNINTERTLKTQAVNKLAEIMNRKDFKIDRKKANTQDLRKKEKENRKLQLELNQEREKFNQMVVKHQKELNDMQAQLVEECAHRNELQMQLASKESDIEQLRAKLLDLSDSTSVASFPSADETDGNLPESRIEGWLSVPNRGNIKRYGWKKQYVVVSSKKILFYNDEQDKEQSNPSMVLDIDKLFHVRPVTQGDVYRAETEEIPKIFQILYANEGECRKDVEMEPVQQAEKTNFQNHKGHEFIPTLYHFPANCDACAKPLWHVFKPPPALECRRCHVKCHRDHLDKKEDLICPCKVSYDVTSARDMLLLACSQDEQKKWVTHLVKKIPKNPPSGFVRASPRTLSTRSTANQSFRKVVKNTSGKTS

In the case of `COc1ccc2cc(-c3c(-c4ccncc4)nc(-c4ccc(S(C)(=O)=O)cc4C)n3C)ccc2c1`, the inhibition came out at 7.85% in [1]; 3.93% in experiment [2]; 3.45% in experiment [3]; 2.19% in experiment [4]; 5.03% in experiment [5]; 3.45% in experiment [6]. For the same compound, the inhibition amounted to 9.63% in experiment [7]; 4.08% in [8]; 4.53% in experiment [9]; 4.88% in experiment [10]; 4.27% in [11]; 3.99% in experiment [12]. Further, the inhibition in [13] came out at 4.2%; in experiment [14], 5.14%; in [15], 8.86%; in experiment [16], 5.61%; in experiment [17], 6.44%; in [18], 5.93%. The figures for the inhibition in experiment [19] and in experiment [20] were 12.1% and 8.02%, respectively.

As for `COc1cc2ncn(-c3cc(OCc4cccs4)c(C(N)=O)s3)c2cc1OC`, the inhibition in experiment [1] came out at 6.19%; in [2], 2.66%; in experiment [3], 0.01%; in experiment [4], 1.98%; in experiment [5], 6.01%; in experiment [6], 2.61%. The inhibition in experiment [7] was 4.99%; in [8], -0.16%; in experiment [9], -1.53%; in experiment [10], -1.61%; in experiment [11], -0.96%; in experiment [12], -1.14%. Besides, the inhibition in [13] was -2.04%; in experiment [14], 3.61%; in [15], 7.44%; in experiment [16] it was 3.73%; in experiment [17], 6.83%; in experiment [18] it was 3.18%. Also, the values for the inhibition in experiment [19] and in experiment [20] were -3.65% and 2.39%, respectively.
